Measured values: PubChem BioAssay (Tox21)
Inconclusive results are not listed. The source made the active and inactive calls. Calls come from the whole dose curve; as a rule, active = well fitted cell-killing curve with a large enough effect in the repeat runs; inconclusive = weak or mixed curves; inactive = flat fitted curve, though single readings scatter.

Assay: qHTS RealTime-Glo MT Cell Viability Assay in HepG2 cells - 16 hour (AID 1224885); note: nearly all actives have a fitted effect of over 50% in size
Conditions: RealTime-Glo luminescence; series mostly up to 76.8 µM
How it was run: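 Real-time, nonlytic viability: 600 HepG2 cells/well mixed with NanoLuc enzyme plus prosubstrate; 5 h settle, compound (DMSO) added by pintool; luminescence monitored over 40 h at 37 C.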

Row | SMILES | outcome
1 | NS(=O)(=O)c1ccccc1OC(F)(F)F | inactive
2 | Nc1cc(Cl)cc(S(=O)(=O)O)c1O | inactive
3 | O=C(CN1CCN(Cc2ccc3c(c2)OCO3)CC1)N1c2ccccc2Sc2ccccc21 | inactive
4 | C=CC(C)(O)CC/C=C(\C)CC (stereo not given) | inactive
5 | CCOC(=O)CC(CC(=O)OCC)(OC(C)=O)C(=O)OCC | inactive
